Experimental data: PubChem BioAssay
A number with no mark means an inactive call. Calls of active or inactive are those of the source.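 How the source made its calls: active means Her2 level under about 52% in both replicate screens, with viability over 70% of control (limit read from the data); inconclusive means Her2 under the limit in one screen only, or viability under 70%; inactive means Her2 level above the set limit.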

Target: Receptor tyrosine-protein kinase erbB-2 (Homo sapiens) (UniProt P04626)
Sequence (P04626 whole entry, looked up): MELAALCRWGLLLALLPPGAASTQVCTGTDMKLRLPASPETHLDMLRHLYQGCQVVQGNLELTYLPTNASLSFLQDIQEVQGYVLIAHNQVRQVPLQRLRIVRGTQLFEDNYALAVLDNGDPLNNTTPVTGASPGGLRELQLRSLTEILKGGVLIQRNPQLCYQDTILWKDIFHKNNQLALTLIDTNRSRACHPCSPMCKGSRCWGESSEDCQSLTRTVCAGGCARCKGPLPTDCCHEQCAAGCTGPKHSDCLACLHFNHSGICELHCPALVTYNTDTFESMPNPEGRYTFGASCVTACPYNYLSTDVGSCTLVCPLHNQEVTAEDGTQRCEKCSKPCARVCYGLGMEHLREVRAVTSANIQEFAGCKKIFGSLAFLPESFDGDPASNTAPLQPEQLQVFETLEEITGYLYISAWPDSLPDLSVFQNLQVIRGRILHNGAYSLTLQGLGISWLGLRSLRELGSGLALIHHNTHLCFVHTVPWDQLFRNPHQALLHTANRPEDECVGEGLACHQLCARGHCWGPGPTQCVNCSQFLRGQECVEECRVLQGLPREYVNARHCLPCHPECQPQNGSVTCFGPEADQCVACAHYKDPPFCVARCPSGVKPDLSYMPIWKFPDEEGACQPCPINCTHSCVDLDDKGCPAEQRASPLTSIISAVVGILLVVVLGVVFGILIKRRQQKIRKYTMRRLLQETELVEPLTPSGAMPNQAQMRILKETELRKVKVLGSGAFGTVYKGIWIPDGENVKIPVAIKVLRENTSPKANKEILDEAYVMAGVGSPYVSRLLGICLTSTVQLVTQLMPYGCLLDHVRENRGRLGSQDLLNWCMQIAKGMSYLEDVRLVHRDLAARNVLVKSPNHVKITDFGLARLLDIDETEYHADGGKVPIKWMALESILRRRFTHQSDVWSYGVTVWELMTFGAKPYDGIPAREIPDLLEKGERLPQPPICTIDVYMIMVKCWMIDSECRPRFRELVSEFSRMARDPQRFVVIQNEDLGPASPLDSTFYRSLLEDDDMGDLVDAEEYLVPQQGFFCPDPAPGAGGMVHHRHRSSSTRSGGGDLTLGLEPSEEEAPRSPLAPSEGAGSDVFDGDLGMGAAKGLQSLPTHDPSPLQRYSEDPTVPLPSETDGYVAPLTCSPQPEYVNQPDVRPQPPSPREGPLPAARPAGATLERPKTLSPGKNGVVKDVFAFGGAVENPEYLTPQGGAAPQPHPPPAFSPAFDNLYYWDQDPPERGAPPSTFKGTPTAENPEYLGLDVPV
Assay: reducers of endogenous Her2 protein level, primary screen, SKBR3 breast tumor cells, AlphaScreen, ATP viability (AID 461)
Conditions: 18-24 h, at 10 µM, stronger effect = lower value

Row | Compound | Her2 level
1 | Nc1nc(N2CCCCC2)nc(N(c2ccccc2)c2ccccc2)n1 | 104%
2 | O=C1c2ccccc2C(Nc2cccnc2)N1Cc1ccccc1Cl (centres undefined) | 91%
3 | CCN1CCN(c2nc3c(c(=O)[nH]c(=O)n3C)n2CCSc2nc3ccccc3s2)CC1 | 95%
4 | COc1cc(C(O)c2nc3ccccc3n2C)cc(OC)c1OC (centres undefined) | 100%
5 | CCOC(=O)N1CCC(Nc2nc3ccccc3n3cnnc23)CC1 | 89.5%
6 | COc1ccc(C2C(C(C)=O)=C(C)N=c3s/c(=C/c4ccc5c(c4)OCO5)c(=O)n32)cc1 (centres undefined) | 97.5%
7 | CCOC(=O)C1=C(C)N(C)C(=O)NC1c1ccccc1OC (centres undefined) | 88%
8 | CCCCS(=O)(=O)NC1=NCN(CCOC(=O)c2ccccc2)CN1 | 84.5%
9 | COc1ccc(-n2c(Cc3cccn3C)nnc2SCC(=O)Nc2cccc(Cl)c2)cc1 | 89%
10 | CCC1CCCCN1C(=O)CSc1nnc(-c2ccc(OC)cc2)o1 (centres undefined) | 102%
11 | COc1ccc(N(CC(=O)Nc2ccc3c(c2)OCO3)S(=O)(=O)c2c(C)nn(C)c2C)cc1 | 90.5%
12 | CCOc1ccc(C2CC(c3ccccc3C)n3nc(N)nc3N2)cc1 (centres undefined) | 93.5%
13 | Cc1cc(N)n2nc(-c3ccccc3)cc2n1 | 71%
14 | CCCCCn1c(CCNC(=O)CCC)nc2ccccc21 | 102%
15 | O=C(c1ccc2c(c1)OCCO2)N1CCCCC1 | 97%
16 | O=C(NCCc1c[nH]c2ccccc12)c1cnc2n(c1=O)CCS2 | 83%
17 | CCc1cc(=O)n2[nH]c(C)c(-c3ccccc3OC)c2n1 | 106%
18 | Cc1ccc(CSc2nc3c(c(=O)[nH]2)CCC3)cc1 | 91.5%
19 | CN(CCNS(=O)(=O)c1ccc2c(c1)oc(=O)n2C)Cc1ccccc1 | 99%
20 | COc1ccc(-c2nnc(SCC(=O)NC(C)c3ccccc3)o2)cc1 (centres undefined) | 102%

Row | Compound | Her2 level
21 | CCOc1ccc(Cn2nnc(C(=O)Nc3cc(C)cc(C)c3)c2N)cc1 | 90.5%
22 | CCCCCn1c(CN2CCN(C(=O)c3ccco3)CC2)nc2c1c(=O)n(C)c(=O)n2C | 103%
23 | CCN1CCN(Cc2ccc(NC(=O)Nc3ccccc3)cc2)CC1 | 106%
24 | CCCN(CCC)C(=O)c1c(C)[nH]c(C(=O)OCC)c1C | 110%
25 | COc1cccc(C2CC(c3c(Cl)cccc3Cl)n3nc(N)nc3N2)c1 (centres undefined) | 104%
26 | Cc1c(C(=O)OCc2ccccc2)[nH]c2c1C(=O)CC(c1ccco1)C2 (centres undefined) | 40.5% (active)
27 | Cn1c(=O)c2c(nc(SCCOc3ccc4ccc(=O)oc4c3)n2C)n(C)c1=O | 91.5%
28 | COc1ccc(NC(=O)CN(c2cc(C)cc(C)c2)S(=O)(=O)c2c(C)noc2C)cc1OC | 73%
29 | CCOc1ccc(N2CC(C(=O)Nc3ccccc3OC)CC2=O)cc1 (centres undefined) | 98%
30 | CC(C)CNc1oc(-c2ccc(F)cc2)nc1C#N | 110%
31 | O=C(Nc1nnc(N2CCCCCC2)s1)c1cc(-c2ccc(Br)cc2)on1 | 106%
32 | Cc1ccc(N=Cc2ccc[nH]2)c(O)c1 | 88.5%
33 | CCCOC(=O)c1[nH]c2c(c1C)C(=O)CC(c1cc(OC)c(OC)c(OC)c1)C2 (centres undefined) | 79%
34 | C=CCSc1nc2sc(C)c(C)c2c(=O)[nH]1 | 107%
35 | O=C(c1ccc(Br)cc1)N1CCN(S(=O)(=O)c2ccccc2)CC1 | 120%
36 | CN(C(=O)c1ccco1)c1nnc(C23CC4CC(CC(C4)C2)C3)s1 | 87%
37 | COc1ccc(-c2nc3c(n2O)CCC/C3=N\O)cc1 | 88.5%
38 | CC1CCC(NC(=O)C2(C)CCC(=O)N2Cc2cccnc2)CC1 (centres undefined) | 114%
39 | Cc1cnc(NC(=O)CSc2nnc(COc3c(C)cccc3C)o2)s1 | 102%
